The results in this text go back to PubChem BioAssay (NCATS).

Records with an inconclusive call do not appear. Activity calls are given as the source filed them. Calls come from the whole dose curve; as a rule, active = well fitted inhibition curve with a large enough effect; inconclusive = small, poorly fitted or top-dose-only effect; inactive = flat fitted curve, though single readings scatter.
% is set by controls: 0 for no effect and ±100 for the full control effect; potency is the fitted concentration of half-maximal effect.

The assay concerns NIH3T3. Briefly: Cytotoxic Profiling of Annotated Libraries Using Quantitative High-Throughput Screening (AID 1296008). Note: nearly all actives have a fitted effect of over 60% in size. As to conditions: Five cell lines viability, CellTiter-Glo ATP luminescence, 48-72 h; max response: hits give low values. The procedure, abridged: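 Cells exposed to compounds for 48 or 72 hr at 37 degrees Celsius. Viability read as ATP-coupled luminescence with CellTiter-Glo after 10 min at room temperature.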
With `Cc1c[nH]c2nccc(Oc3c(F)cc(Nc4cc(Cl)nc(N)n4)cc3F)c12`, the Potency was 10.3 µM (active).

Regarding `CC(C)C(CO)Nc1nc(Nc2cc(N)cc(Cl)c2)c2ncn(C(C)C)c2n1` (configuration not stated), the Potency is 3.66 µM (active). On the same count and under the same terms, in the case of `CC(Oc1cc(-n2cnc3ccc(CN4CCN(C)CC4)cc32)sc1C(N)=O)c1ccccc1C(F)(F)F` (configuration not stated) it was 8.2 µM (active). For the molecule `C=CC(C)(C)c1[nH]c2cc3c(cc2c1CC1NC(=O)C2=CCCN2C1=O)C=CC(C)(C)O3` (configuration not stated), the max response was -5.01% (inactive).

As to `CC(=O)O[C@H]1C(=O)[C@@]2(C)[C@H]([C@H](OC(=O)c3ccccc3)[C@]3(O)C[C@H](OC(=O)[C@H](O)[C@@H](NC(=O)c4ccccc4)c4ccccc4)C(C)=C1C3(C)C)[C@]1(OC(C)=O)CO[C@@H]1C[C@@H]2O`, the Potency was 0.031 µM (active). Turning to `C[C@@H]1N[C@H]2N(C1=O)c1ccccc1[C@@]2(O)C[C@@H]1C(=O)N[C@@H](C)c2nc3ccccc3c(=O)n21`, the max response was -0.438% (inactive). Turning to `C[C@@H](Oc1cc(-n2cnc3ccc(OC4CCN(C)CC4)cc32)sc1C(N)=O)c1ccccc1C(F)(F)F`, the Potency is 5.8 µM (active).
